Sampled rows, rich in hits. Any-hit rate of the full collection: about 1.3%.
USP1 inh: Inhibitors of USP1/UAF1: Primary Screen. Ubiquitin carboxyl-terminal hydrolase 1 (Homo sapiens), O94782. recombinant USP1/UAF1, Ub-Rhodamine cleavage fluorescence. Potency, µM (highest dose often 57.1 µM), inactives show top-dose activity change, negative = inhibition, hits mostly inhibitors. 0.23% of 390,000 active. AID 743255, 2014; also: % is scaled to controls: 0 for no effect and ±100 for the full control effect; nearly all actives have a fitted effect of over 60% in size
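In this screen, compounds sit with the deubiquitinase complex (1nM) for 15 min at room temperature before Ub-Rho is added at 150nM final. Fluorescence rise is then followed for 6 reads every 60 seconds.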
EPAC1 ag: qHTS for Agonist of cAMP-regulated guanine nucleotide exchange factor 3 (EPAC1): primary screen; Rap guanine nucleotide exchange factor 3 (Homo sapiens), O95398; EPAC1 agonist qHTS, biochemical assay; response scale: 100% = response to 6.5 mM cAMP; Potency, µM (series often up to 154 µM), inactives show at the top dose activation, most hits filed as activators; 0.073% of 360,000 active; also: nearly all actives have a fitted effect of over 60% in size
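Nucleotide exchange assay: 100 nM EPAC1 with 250 nM Rap1B loaded with BODIPY-GDP and 50 uM GDP, room temperature. Fluorescence (480/540 nm) read every 5 min for 30 min; signal change normalized to 6.5 mM cAMP as full agonist.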
ALOX12 inh: Primary qHTS assay for inhibitors of human arachidonate 12S-lipoxygenase (ALOX12): Round 2 | Polyunsaturated fatty acid lipoxygenase ALOX12 (Homo sapiens), P18054 | purified 12hLO, xylenol orange hydroperoxide absorbance | Potency, µM (titrated, usually from 108 µM), for inactives: at the highest dose activity change, negative = inhibition, hits mostly inhibitors | 1.1% of 580,000 active | AID 1671190, 2021; also: % is scaled to controls: 0 for no effect and ±100 for the full control effect
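Purified human 12hLO (150 nM final) in 25 mM Hepes, 0.01% Triton X-100, pH 7.0 was preincubated 15 min at room temperature with compound. Then 40 uM arachidonic acid was added, 30 min. Hydroperoxide was read by Fe-XO absorbance ratio 573/405 nm.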
EPAC2 ag: qHTS for Agonist of cAMP-regulated guanine nucleotide exchange factor 4 (EPAC2): primary screen. Rap guanine nucleotide exchange factor 4 (Homo sapiens), Q8WZA2. EPAC2 activation, biochemical qHTS; response scale: 100% = 6.5 mM cAMP response. Potency, µM (highest dose often 154 µM), for inactives: top-dose activation, actives largely listed as activators. 0.079% of 360,000 active; also: nearly all actives have a fitted effect of over 50% in size
Target sequence (Q8WZA2 whole entry, looked up): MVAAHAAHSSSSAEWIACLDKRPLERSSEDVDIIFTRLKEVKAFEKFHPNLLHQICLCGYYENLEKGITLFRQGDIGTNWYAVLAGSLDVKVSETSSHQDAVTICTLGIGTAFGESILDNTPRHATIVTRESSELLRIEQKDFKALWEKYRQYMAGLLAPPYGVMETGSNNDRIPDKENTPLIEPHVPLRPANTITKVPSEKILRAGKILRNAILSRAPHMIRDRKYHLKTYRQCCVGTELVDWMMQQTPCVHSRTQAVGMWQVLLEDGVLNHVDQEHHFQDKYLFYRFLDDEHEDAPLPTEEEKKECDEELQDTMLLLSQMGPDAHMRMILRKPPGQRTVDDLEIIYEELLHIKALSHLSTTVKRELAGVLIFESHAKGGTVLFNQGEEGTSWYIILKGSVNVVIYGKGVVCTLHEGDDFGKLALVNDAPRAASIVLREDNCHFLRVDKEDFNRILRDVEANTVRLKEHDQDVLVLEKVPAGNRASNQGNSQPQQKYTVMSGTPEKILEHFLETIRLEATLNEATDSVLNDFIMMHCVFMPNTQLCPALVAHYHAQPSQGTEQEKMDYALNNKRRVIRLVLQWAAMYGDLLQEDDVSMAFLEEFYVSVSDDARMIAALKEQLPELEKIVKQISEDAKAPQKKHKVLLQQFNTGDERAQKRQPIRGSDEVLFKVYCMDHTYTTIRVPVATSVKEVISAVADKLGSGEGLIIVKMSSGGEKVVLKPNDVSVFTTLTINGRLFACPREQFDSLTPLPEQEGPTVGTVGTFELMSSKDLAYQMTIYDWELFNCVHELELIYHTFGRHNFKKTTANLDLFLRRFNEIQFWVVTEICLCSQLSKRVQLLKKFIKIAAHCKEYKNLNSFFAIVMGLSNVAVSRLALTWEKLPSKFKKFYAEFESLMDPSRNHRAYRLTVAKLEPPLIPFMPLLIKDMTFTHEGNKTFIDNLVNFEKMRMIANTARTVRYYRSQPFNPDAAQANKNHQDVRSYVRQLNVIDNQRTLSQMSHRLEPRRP
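EPAC2 (100 nM) mixed with Rap1B loaded with BODIPY-GDP (250 nM) plus 50 uM unlabeled GDP; compounds pinned in, 5 min RT, then read every 5 min for 30 min (ex 480, em 540 nm). Normalized to cAMP control.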
EPAC1 antagonist: qHTS for Antagonist of cAMP-regulated guanine nucleotide exchange factor 3 (EPAC1): primary screen. Rap guanine nucleotide exchange factor 3 (Homo sapiens), O95398. EPAC1 GEF assay, Rap1b-BODIPY-GDP exchange fluorescence. Potency, µM (top dose mostly 115 µM), without a hit: top-dose activity change, negative = inhibition, usual class: inhibitors. 0.14% of 360,000 active;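 also: plate controls were vehicle for no effect and positive control for full effect; nearly all actives have a fitted effect of over 50% in size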
EPAC2 antagonist: qHTS for Antagonist of cAMP-regulated guanine nucleotide exchange factor 2 (EPAC2): primary screen | Rap guanine nucleotide exchange factor 4 (Homo sapiens), Q8WZA2 | EPAC2 GEF exchange of Rap1B-BODIPY-GDP, fluorescence | Potency, µM (titrated, usually from 114 µM), without a hit: at the top dose activity, negative = inhibition, actives largely listed as inhibitors | 0.18% of 360,000 active; also: % is scaled to controls: 0 for no effect and ±100 for the full control effect; nearly all actives have a fitted effect of over 45% in size
The depositor's hits bear a star; i = inactive; u = inconclusive; x = no result shown; ! = not active in a repeat; [ ] = dose if it differs, or a comment. Calls follow the shape of the dose curve; as a rule, active = well fitted curve in the direction sought with a large enough effect; inconclusive = small, poorly fitted or top-dose-only effect, or another doubt; inactive = no such curve, though single readings can be large; an effect the other way counts as inactive or inconclusive. Potency is read from the fitted curve at half-maximal effect.

SMILES	USP1 inh	EPAC1 ag	ALOX12 inh	EPAC2 ag	EPAC1 antagonist	EPAC2 antagonist
COc1ccc(-c2oc3c(c2C(=O)OCCCO)C(OCCO)CCC3)cc1 (centres undefined)	x	-6%	15%	-1%	-5%	0%
NC(=S)N=Nc1c(O)cc(O)c2[nH]c(=O)ccc12	18µM*	8%	u	7%	50µM*	-29%
Cc1ccc2nc(-c3ccco3)cc(C(=O)O)c2c1	x	x	7.9µM*!	x	x	x
CCOC(=O)C(=NC1CCS(=O)(=O)C1)NNc1ccc(Br)cc1 (centres undefined)	-17%	1%	16µM*	2%	-5%	2%
CC(C)(C)c1ccc(C(=O)NC(=S)NCc2ccco2)cc1	-24%	3%	14µM*	12%	6%	-3%
O=C(O)C12CC3C4C5CC(C6C5C3C61)C42 (centres undefined)	x	x	-46%	x	x	x
Clc1ccccc1-c1ncc2ccccn12	-23%	1%	22µM*	8%	-18%	-14%
COc1ccc(S(=O)(=O)N(c2onc(C)c2Cl)S(=O)(=O)c2ccc(OC)c(OC)c2)cc1OC	-2%	-6%	18µM*	-10%	7%	1%
CC(Oc1ccc2ccc(=O)oc2c1)C(=O)N1CCCCCC1 (centres undefined)	x	x	35%	x	x	x
Cc1ccc(/C=C/C(=O)c2cc(Cl)ccc2O)cc1	x	x	-59%	x	x	x
c1cnc(N2CCN(Cc3ccc4c(c3)OCO4)CC2)nc1	-25%	-16%	22µM*!	0%	8%	-12%
O=C(NC(=S)Nc1nc2c(s1)CCCC2)c1ccccc1	-7%	9%	-7%	18%	-1%	3%
Cc1noc(C)c1-c1nccc(-n2ccnc2)n1	x	x	45µM*	x	x	x
Cc1ccc(S(=O)(=O)N(Cc2ccco2)Cc2ccco2)cc1	x	x	-27%	x	x	x
O=C(NCC1Cn2cccc2CN1Cc1ccccc1)c1cncc(Br)c1 (centres undefined)	x	x	106%	x	x	x
CCC(C(=O)NC1CCCC1)N(C(=O)c1snc(C(N)=O)c1N)c1ccc(OC)c(OC)c1 (centres undefined)	1%	12%	21%	4%	4%	-5%
CCC(=O)NNc1ccc(Br)cc1	-9%	-5%	-19%	3%	-7%	8%
COc1ccc2[nH]c(=O)c(-c3nnn(-c4ccc(F)cc4)n3)cc2c1	-15%	-23%	10µM*	-1%	5%	5%
CC(=O)c1sc(N/N=C/c2cccc(O)c2)nc1C	-14%	-26%	15%	20%	-4%	17%
Cc1nn(Cc2n[nH]c(=S)n2Cc2ccccc2)c(C)c1Cl	4%	5%	45µM*	3%	-4%	-11%
COc1ccc(C(=O)n2nc(-c3ccco3)nc2NCc2cccs2)cc1OC	-3%	x	7.9µM*	x	x	x
COc1ccc(/C=C2\SC(=S)N(C(Cc3ccccc3)C(=O)O)C2=O)cc1 (centres undefined)	-10%	3%	18µM*	0%	-14%	u
CCc1nnc(NS(=O)(=O)c2ccc(NC(=S)NC(=O)/C=C/c3ccc(C(C)C)cc3)cc2)s1	25µM*	13%	x	8%	79µM*	u
CC(C)(C)c1ccc(/C=N/c2sc3c(c2C#N)CCCC3)cc1	x	x	28µM*	x	x	x
COCc1cc(C)nc(SCC(=O)Oc2ccccc2)c1C#N	-26%	3%	0%	9%	-15%	0%
SMILES	USP1 inh	EPAC1 ag	ALOX12 inh	EPAC2 ag	EPAC1 antagonist	EPAC2 antagonist
S=C(NCCNC(=S)Nc1ccccc1)Nc1ccccc1	-10%	9%	u	-4%	-4%	-2%
O=C1/C(=C/c2ccco2)SC(=S)N1CCC(=O)N1CCCCC1CCO (centres undefined)	u	-13%	45µM*	2%	-26%	28%
O=C(/C=C/c1ccco1)N(Cc1ccccc1)C1CCS(=O)(=O)C1 (centres undefined)	6%	-8%	u	17%	10%	-4%
COc1cc(N(C(C)=O)c2ccc(O)cc2)c2ncccc2c1	-12%	-5%	-22%	-1%	1%	-11%
Cc1nn(C)c2sc(C(=O)NCc3ccccc3)cc12	x	x	31%	x	x	x
COc1cc(C2CC(=O)C3=C(C2)Nc2ncnn2C3c2cccs2)cc(OC)c1OC (centres undefined)	-15%	-4%	-16%	3%	6%	3%
O=C(CCc1ncc(-c2ccc(Cl)cc2)o1)N1CCC(C(=O)N2CCCC2)CC1	x	x	3%	x	x	x
CN1CCS/C1=C\C=C1/SC(=S)N(CC(=O)O)C1=O	25µM*	22µM*	-16%	u	-29%	4%
COCCOC(=O)/C(C#N)=C\c1ccc(Cl)c(Cl)c1	x	x	-5%	x	x	x
CCN1CCN(c2ccc(NC(=O)c3ccc(Br)o3)cc2)CC1	-8%	-12%	19%	6%	-8%	2%
COc1ccc(C(=O)COC(=O)CCc2ccc(-c3ccccc3)o2)cc1	x	x	7.9µM*	x	x	x
Cc1ccc(C(C)NC(=O)c2cccs2)cc1 (centres undefined)	-20%	5%	10µM*	-3%	19%	4%
Cc1cc2cc(CNC(=S)Nc3ccc(OC(F)F)cc3)ccc2n1C	u	-1%	35µM*	6%	u	-1%
Cc1ccc2c(CC(=O)N(Cc3ccc(F)cc3)C3CC3)coc2c1	x	x	-5%	x	x	x
CCCc1nc2ccc(C(=O)OC)cn2c1Cc1ccc(C)cc1	x	-4%	10µM*	7%	-28%	u
Cc1cc(C)c(OCC(=O)Nc2ccccc2N2CCCC2=O)c(C)c1	x	x	-28%	x	x	x
O=C(c1ccc(Cl)cc1)N1CC(CO)C2(CCNCC2)C1 (centres undefined)	x	x	40µM*	x	x	x
COc1ccc(Cl)cc1NC(=O)c1cccc(-c2ccc(S(=O)(=O)N3CCCC3)cc2)c1	x	x	-9%	x	x	x
CCONC(=O)CCC1Cc2ccccc2NC1=O (centres undefined)	x	x	-36%	x	x	x

Bioassay records from PubChem BioAssay.
